CHT block = inhibitors of human choline transporter CHT | 0.86% of 310,000 active | B-score at 10 µM | CHT-expressing cells, membrane potential dye, choline response; active compounds read low | Q9GZV3;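 active means B-score over 3 SD under the library average, and starting fluorescence ratio not unusually high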;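 further: choline stimulus applied at its EC90 after an EC20 pre-addition; B-score computed on integrated fluorescence ratio after choline addition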
Target sequence (Q9GZV3 whole entry, looked up): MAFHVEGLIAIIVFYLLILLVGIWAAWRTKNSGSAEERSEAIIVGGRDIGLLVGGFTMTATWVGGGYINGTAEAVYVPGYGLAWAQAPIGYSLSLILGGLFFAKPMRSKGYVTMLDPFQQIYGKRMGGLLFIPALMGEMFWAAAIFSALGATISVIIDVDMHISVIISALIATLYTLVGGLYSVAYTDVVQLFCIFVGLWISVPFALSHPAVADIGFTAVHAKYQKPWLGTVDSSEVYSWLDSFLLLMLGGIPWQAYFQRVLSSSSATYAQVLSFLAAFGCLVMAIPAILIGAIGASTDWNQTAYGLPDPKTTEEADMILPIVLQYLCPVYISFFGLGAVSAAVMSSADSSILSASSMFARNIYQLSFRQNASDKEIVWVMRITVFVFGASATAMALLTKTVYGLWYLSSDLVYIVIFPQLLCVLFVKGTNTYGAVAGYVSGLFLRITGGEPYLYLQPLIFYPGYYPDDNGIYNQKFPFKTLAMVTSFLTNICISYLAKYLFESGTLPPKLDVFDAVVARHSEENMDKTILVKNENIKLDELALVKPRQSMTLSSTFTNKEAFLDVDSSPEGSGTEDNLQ
CHT allo act = allosterically activates the human high affinity choline transporter. CHT-expressing cells, membrane potential dye, choline EC20; active compounds read high; LV-AA mutant CHT in HEK293 cells. B-score at 10 µM. 0.49% of 310,000 active. AID 488977;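 active means initial fluorescence not abnormally high and integrated response B-score, plate-corrected, over 3 SD above library mean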
ALR inh = inhibitors of human sulfhydryl oxidase ALR | purified ALR, DTT oxidation, H2O2 HRP-luminol luminescence | inhibition, % (no concentration beside the values) | 3.8% of 290,000 active | AID 485317;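 active means mean replicate inhibition above about 79%, with every replicate also reaching it, limit read from the data; inconclusive means only one of the two criteria met; inactive means mean below limit and not every replicate reaching it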
AI-2 QS mod = modulators of Vibrio harveyi AI-2 quorum sensing system. Vibrio harveyi JMH597 AI-2 luminescence/OD600 ratio, 9 h; active compounds read low; strain lacks LuxN and CqsS sensors; 0 = neutral-control median. activity change, % at 7.5 µM. 0.4% of 300,000 active. AID 2094; in the data active means activity change below about -75%, passing the limit was not always enough; inconclusive means no clear call, values can overlap the other calls;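 further: luminescence divided by OD600 gain over 9 h not by final OD600 alone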
PREPL inhibitor = inhibits the human prolyl oligopeptidase-like enzyme | Q4J6C6 | recombinant PREPL, fluorescence polarization activity-based probe | inhibition, % at 5.96 µM | 0.68% of 320,000 active; in the data active means inhibition above about 43%
CHT inh conf = confirmation of human choline transporter CHT inhibitors; shares compounds with CHT block; CHT-expressing cells, choline membrane potential dye; LV-to-AA substituted CHT, HEK293 cells; CHT activity remaining % of control (active compounds read low), % at 10 µM; 70% of 2,400 active; AID 493221;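 active means choline transporter activity left, mean of duplicates at 10 µM, below buffer-only control mean minus 3 SD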;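 further: depolarization triggered by choline at its EC90 following an EC20 pre-addition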
HEK293 MPD ctr = counter-screen for CHT inhibitors: effect in parental HEK293 cells; shares compounds with CHT block; membrane potential dye, choline response; active = decrease or increase beyond buffer ±3SD; 4% of 2,400 active; AID 493222; membrane potential ratio readout (active if shifted either direction beyond buffer ±3SD; no single direction) at 10 µM;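 further: parental cells lack the transporter so any hit is non-specific; ratio is peak minus trough fluorescence over baseline after EC90 choline challenge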
Hits are given with their value; . = inactive; ? = inconclusive; / = not tested or not shown. Hits are enriched below; roughly 5% of the tested compounds scored in any of these assays.

SMILES | CHT block | CHT allo act | ALR inh | AI-2 QS mod | PREPL inhibitor | CHT inh conf | HEK293 MPD ctr
Cc1ccc(NC(=O)CCCc2nc3ccccc3c(=O)[nH]2)c(Cl)c1 | / | / | . | / | . | / | /
Cc1ccccc1OC(C)C(=O)Nc1ccc(S(=O)(=O)Nc2nccs2)cc1 (stereo unspecified) | -7.2 | . | . | . | . | 47% | .
CCOC(=O)/C(C#N)=C/Nc1ccccc1OC | . | . | . | . | . | / | /
N#CCSc1nc2sccc2c(=O)n1-c1ccccc1 | -5.5 | . | . | . | . | . | .
CCCCC(=O)NNC(=S)NC(=O)c1ccc([N+](=O)[O-])cc1 | . | . | . | . | . | / | /
COc1ccc(NC(=O)CSc2ccc3nnc(-c4ccccn4)n3n2)c(OC)c1 | . | . | . | . | . | / | /
O=C(O)c1ccc(N/N=C/c2ccnc3ccccc23)cc1 | . | . | . | . | . | / | /
COC(=O)c1ccc(COc2ccc(/C=N/Nc3cccc(C(=O)O)c3)cc2)cc1 | . | . | . | . | . | / | /
COc1ccc(C(=O)NNC(=O)C(=O)Nc2ccc(C)cc2)cc1 | . | . | . | . | . | / | /
O=[N+]([O-])c1c(Nc2ccccc2O)cc(Cl)c2nonc12 | -8.5 | . | . | ? | / | 38% | .
CCCc1ccc2oc(C(=O)NCc3nnc(C)o3)c(C)c2c1 | . | . | . | . | / | / | /
NC(N)=Nc1nc(CCN2C(=O)c3ccccc3C2=O)cs1 | -6.3 | . | . | . | . | 30% | .
CS(=O)(=O)NCCNc1ncc(C(F)(F)F)cc1Cl | . | . | . | . | . | / | /
CN(C)c1ccc(CCc2ccc(N)cc2)cc1 | . | . | ? | . | . | / | /
O=C(C1CCCN1S(=O)(=O)c1cccc2nsnc12)N1CCCCC1 (stereo unspecified) | -9.8 | . | . | . | . | . | .
COc1cc(NC(=O)CN2C(=O)NC3(CCOc4ccccc43)C2=O)cc(OC)c1 (stereo unspecified) | / | / | . | / | . | / | /
CC1CCCN(C(=S)NCCc2ccccc2)C1 (stereo unspecified) | . | . | . | . | . | / | /
C[C@@H](NCCc1ccc(O)cc1)[C@@H](O)c1ccc(O)cc1 | -4.95 | . | . | . | . | 47.3% | .
Cc1ccc(-c2noc(CNc3ccccc3)n2)cc1 | -5.8 | . | . | ? | . | 44% | .
N#Cc1c(Cl)cccc1N1CCCC1 | -7.2 | . | . | . | . | 49% | .
Cc1ccc(NC(=O)c2ccc(CN3CC(=O)N4CCCCC4C3=O)cc2)c(C)c1 (stereo unspecified) | -5.5 | . | . | . | . | 9.5% | .
C/C(CC(=O)Nc1ccc2ccccc2c1)=N\NC(=O)c1cnccn1 | . | . | / | . | . | / | /
Cc1nnsc1C(=O)N1CCCC(Nc2ccc(C(C)C)cc2)C1 (stereo unspecified) | . | . | . | . | . | / | /
O=C(CSc1nc2ccccc2[nH]1)Nc1ccc(F)c(F)c1 | . | . | . | . | . | / | /
CCNc1cc(Cl)nc(SC)n1 | -13.6 | . | . | . | . | -6.5% | .
SMILES | CHT block | CHT allo act | ALR inh | AI-2 QS mod | PREPL inhibitor | CHT inh conf | HEK293 MPD ctr
CC(c1ccco1)N(C(=O)c1ccccc1NS(=O)(=O)c1ccc(Cl)c([N+](=O)[O-])c1)c1ccccn1 (stereo unspecified) | -7.8 | . | . | . | . | 66% | .
Nn1c(Cc2ccccc2F)nnc1SCC(=O)Nc1cccc(S(=O)(=O)NC2=NCCCCC2)c1 | -6.1 | . | / | . | . | . | .
COc1cccc(O)c1CN1CCC(Oc2ccc(C(=O)NCc3ccccn3)cc2)CC1 | . | . | . | . | . | / | /
N#Cc1c(C(F)(F)F)cc(-c2ccc(F)cc2)[nH]c1=O | . | . | . | . | . | / | /
Cc1cccc(NCc2n[nH]c(=S)n2-c2ccccc2)c1 | . | . | . | . | . | / | /
CC1CCCCC1NC(=O)c1ccc(S(=O)(=O)NCC2CCCO2)cc1 (stereo unspecified) | -12 | . | . | . | . | 11% | .
O=C(NCc1ccccc1)NC1CC2CCC(C1)N2Cc1ccco1 (stereo unspecified) | . | . | / | . | . | / | /
O=C(NNC(=S)Nc1cccc(C(F)(F)F)c1)c1cccc(Cl)c1 | . | . | . | . | . | / | /
O=[N+]([O-])c1ccc2c(c1)nc1n2CCSC1 | . | . | / | . | . | / | /
O=C(Nc1cccc([N+](=O)[O-])c1)C(=O)N1CCCCC1 | -5 | . | . | . | . | . | .
C=CC(=O)Nc1sc2c(c1C(N)=O)CCCC2 | . | . | ? | . | . | / | /
Cc1cccc(OCCOC(=O)c2c(-c3ccccc3)noc2C)c1 | -5.4 | . | / | . | . | . | .
CCOC(=O)c1ccccc1N/C=C/C(=O)c1cccs1 | -8.5 | . | . | . | . | 41% | .
O=C(O)c1ccccc1NSc1ccccc1[N+](=O)[O-] | -5.4 | . | . | . | . | 62% | .
CCC(OC(=O)c1nsc(Cl)c1Cl)C(=O)NC(C)(C)CC (stereo unspecified) | . | . | . | . | . | / | /
CC(NC(=O)c1cccc(OC2CCN(C(=O)C3CC3)CC2)c1)c1ccc(F)cc1 (stereo unspecified) | -6.3 | . | . | . | . | 38% | .
Cc1ccccc1C(=O)NNC(=S)NC(=O)COc1ccccc1 | -7.99 | . | . | . | . | 33.3% | .
CC(C)c1ccccc1NC(=S)NCC1(N(C)C)CCCCC1 | . | . | . | . | . | / | /
COc1cc2c(cc1OC)C(c1c(Cl)cccc1Cl)NC(=O)C2 (stereo unspecified) | -5.4 | . | . | . | . | . | .
O=C(CSc1ccc(-c2ccc(F)cc2)nn1)NCc1ccco1 | . | . | . | . | . | / | /
Cc1cccc(N2CCN(C(=O)CCCn3c(=O)[nH]c4ccsc4c3=O)CC2C)c1 (stereo unspecified) | -11 | . | 98 | . | . | 19% | .
CC(C)(C)Nc1nc(Cl)nc(N(C#N)CN2C(=O)c3ccccc3S2(=O)=O)n1 | -5.6 | . | 92 | . | . | 57% | .
CCN1CCN(C(=O)C2=CC(c3ccc(C)cc3)=NS(=O)(=O)N2C)CC1 | -6.57 | . | . | . | . | . | .
Cn1c(N2CCOCC2)c(/C=N/OC(=O)c2ccc(F)cc2)c2ccccc21 | -7.4 | . | . | . | . | 44% | .
Cc1ccc(C)c(NC(=O)C2CCN(S(=O)(=O)c3ccc4c(c3)NC(=O)CO4)CC2)c1 | . | . | . | . | . | / | /
O=[N+]([O-])c1ccc(S(=O)(=O)Nc2nc(-c3ccccc3)cs2)cc1 | -5.6 | . | . | . | . | 58% | .
O=C(Nc1cc(S(=O)(=O)N2CCCCC2)ccc1O)c1ccccc1NS(=O)(=O)c1ccc(F)c(F)c1 | -9.4 | . | 96 | . | . | 28% | .

Assay outcomes: PubChem BioAssay, several laboratories
